Shown is part of a subset that was picked to be rich in hits.
Dicer processing – blocks human Dicer maturation of pre-miR-21. cat-ELCCA pre-miR-21 Dicer processing, chemiluminescence; active compounds read high. z-score at 25 µM. actives 6% (n = 47,000); in the data active = z-score above about 3, passing the limit was not always enough;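 note: plate controls were vehicle for no effect and no enzyme for full effect; higher signal means more uncleaved substrate so more Dicer inhibition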
An asterisk follows results filed as active.

What do the screens show for `Cc1ccc(C)c(Oc2coc3cc(OC(=O)c4ccco4)ccc3c2=O)c1`?
Dicer processing: 0.42

Results for O=C(O)CCCCCNS(=O)(=O)c1ccc(F)cc1 ?
Dicer processing: 2

Results for COc1ccc(-c2nc(Nc3nc4ccccc4o3)ncc2C#N)cc1 ?
Dicer processing: 1.9

How did C=CCc1cc(C(=O)N2CCCC2)ccc1O do in these assays?
Dicer processing: 2

How did CC(C)CC(NC(=O)c1ccco1)C(=O)O (stereo unspecified) do in these assays?
Dicer processing: 5.2*

Results for CC(C)CNC(=O)C1CC(c2ccccc2)=NO1 (stereo unspecified) ?
Dicer processing: 3.6*

How did CC1(C)OC(=O)C(=CNc2ccc(Cl)cn2)C(=O)O1 do in these assays?
Dicer processing: 0.19

How did O=C(Nc1cc(C(F)(F)F)ccc1Cl)C(Cl)Cl do in these assays?
Dicer processing: 5*

Results for N#Cc1ccc(CSC(N)=Nc2ccccc2)cc1 ?
Dicer processing: -0.99

What do the screens show for `O=C(CSc1n[nH]c(C(F)(F)F)n1)c1ccccc1`?
Dicer processing: -1.1

What do the screens show for `Clc1ccc(CSc2ccccc2-n2cccc2)cc1`?
Dicer processing: 0.87

How did CN(C(=O)CN1CCOCC1)n1cnc2ccsc2c1=O do in these assays?
Dicer processing: 0.08

What do the screens show for `C=CCOC(=O)c1sc(N2C(=O)c3oc4ccc(F)cc4c(=O)c3C2c2ccc(O)cc2)nc1C` (stereo unspecified)?
Dicer processing: 2.6

What do the screens show for `CCC(Nc1nc(-c2ccccc2)nc2ccccc12)C(=O)O` (stereo unspecified)?
Dicer processing: -1.1

Results for CCOC(=O)C(O)(NC(=O)c1ccc(Cl)cc1Cl)C(F)(F)F (stereo unspecified) ?
Dicer processing: 0.69

Results for Nc1ccc2nc(-c3cccnc3)[nH]c2c1 ?
Dicer processing: 0.6

Results for Cc1cccc2c1N(C(=S)Nc1ccccc1Cl)CCC2 ?
Dicer processing: 1.6

How did Cc1nc(C(=O)N/N=C/c2[nH]ncc2Cl)cs1 do in these assays?
Dicer processing: -0.33

Results for O=C(CN1C2=NCCCN2c2ccccc21)c1ccc(Br)cc1 ?
Dicer processing: 4*

Results for COC(=O)c1sc(N2C(=O)c3oc4ccc(F)cc4c(=O)c3C2c2ccc(SC)cc2)nc1C (stereo unspecified) ?
Dicer processing: 0.92

How did Cc1c(C(=O)O)cc(-c2ccccc2)n1-c1ccccc1 do in these assays?
Dicer processing: 0.83

Results for CC(C)N(C(=O)CSc1nc2ccccc2s1)c1ccccc1 ?
Dicer processing: -0.03

What do the screens show for `CC(=O)c1ccc2c(c1)N(CCCN1CCC(CCO)CC1)c1ccccc1S2`?
Dicer processing: 80

Results for O=C(O)CCCN1C(=O)c2cccc3cccc(c23)C1=O ?
Dicer processing: 2.1

What do the screens show for `Cc1ccc2oc(-c3ccccc3Cl)c(O)c(=O)c2c1`?
Dicer processing: 0.95

Results for Cc1ccc(C(=O)N2CCN(C(=O)CSc3nnc(N)s3)C2)cc1 ?
Dicer processing: -0.88

Results for Cc1ccc(NS(=O)(=O)c2sc3ccc(Cl)cc3c2C)cc1 ?
Dicer processing: 1.4

How did S=C1C=C(N2CCCCC2)CC(c2ccccc2Cl)S1 (stereo unspecified) do in these assays?
Dicer processing: 0.71

Results for CCOc1ccc(/C(O)=C2\C(=O)C(=O)N(c3nccs3)C2c2ccc(OC)c(OC)c2)cc1 (stereo unspecified) ?
Dicer processing: 3.6*

What do the screens show for `COc1cc(/C=N/NC(=O)c2sc(=S)n(C)c2N)ccc1O`?
Dicer processing: 3.8*

What do the screens show for `Cc1cc(C)cc(Oc2coc3cc(O)ccc3c2=O)c1`?
Dicer processing: 4.3*

How did Cn1c2c(c3ccccc31)/C(=N/OC(=O)c1ccc(C(C)(C)C)cc1)CCC2 do in these assays?
Dicer processing: -1.2

How did CCN(CC)CCn1c(NCc2ccccc2Cl)nc2ccccc21 do in these assays?
Dicer processing: 2.8

What do the screens show for `N#CCSc1ccc(OC(F)(F)F)cc1`?
Dicer processing: 6.3

What do the screens show for `Cc1cc(C)c(C(=O)O)c(CC(C)(C)C(=O)O)c1`?
Dicer processing: -2.3

Results for Cn1c(=O)[nH]c(=O)c2c1nc(NCc1ccco1)n2Cc1ccc(F)cc1 ?
Dicer processing: -2.7

How did CC(=O)Nc1ccc(NC(=O)CCC(=O)O)cc1 do in these assays?
Dicer processing: -1.3

How did O=C(Nc1c[nH]c(=O)[nH]c1=O)c1cccc(Br)c1 do in these assays?
Dicer processing: 0.09

Results for Nc1cccc(-c2csc(N)n2)c1 ?
Dicer processing: -1.3

How did CCCCSc1sc(C(=O)OCC)c2c1C(=O)CCC2 do in these assays?
Dicer processing: -2.2

Results for CCC1CSC(Nc2ccc(OC)cc2)=N1 (stereo unspecified) ?
Dicer processing: 0.75

How did Cc1ccn2cc(-c3cccc(S(=O)(=O)N4CCOCC4)c3)nc2c1 do in these assays?
Dicer processing: -0.79

How did CC1CC(C)(C)N(C(=O)Nc2cccc(Cl)c2)c2ccccc21 (stereo unspecified) do in these assays?
Dicer processing: 6.6*

Results for COC(=O)C1=C(C(=O)OC)SC(=C2C(=S)C(C)(C)N(C(=O)C(C)C)c3cc(C)ccc32)S1 ?
Dicer processing: 2.2

Results for COc1cc(N2C(=O)CSC2c2ccccc2)c(OC)cc1Cl (stereo unspecified) ?
Dicer processing: -0.78

What do the screens show for `CC(C)(C)NC(=O)CSc1nnc2c(n1)-c1cccc3cccc-2c13`?
Dicer processing: 0.22

What do the screens show for `S=C(NCCc1ccccc1)NNC(=S)NC1CC2C=CC1C2` (stereo unspecified)?
Dicer processing: -1

How did COc1cc(OC)cc(-c2nc(-c3cccc(C)c3)no2)c1 do in these assays?
Dicer processing: -0.47

What do the screens show for `COc1cc(OC)cc(N2C(=O)C3CC(C)=C(C)CC3C2=O)c1` (stereo unspecified)?
Dicer processing: -2.2

Results for CCCc1c(C)c(C#N)c2nc3ccccc3n2c1NCCCn1ccnc1 ?
Dicer processing: -1.9

Results for C=CCN1C(=O)C2(/C(=C(/O)c3ccccc3)C(=O)C(=O)N2CCCN2CCOCC2)c2ccccc21 (stereo unspecified) ?
Dicer processing: 3.5*

What do the screens show for `COc1ccc(N=C2SCC(=O)N2CCc2ccc(OC)c(OC)c2)cc1`?
Dicer processing: 2.3

How did COc1ccc(NS(=O)(=O)c2ccc(N)cc2)cc1 do in these assays?
Dicer processing: 0.5

What do the screens show for `CC(=O)c1c(C)[nH]c(-c2ccc(Cl)cc2Cl)nc1=S`?
Dicer processing: -0.23

How did Cc1nc2c([nH]1)c(=O)n(C)c(=O)n2Cc1ccco1 do in these assays?
Dicer processing: -0.88

Results for O=C(O)CCSc1nnc(-c2cccc(Cl)c2)o1 ?
Dicer processing: -1.3

How did O=C(c1ccncc1)N(c1ccc2oc(=O)sc2c1)S(=O)(=O)c1ccc(Br)cc1 do in these assays?
Dicer processing: 2.1

Results for COc1cc(C)nc(NC(=O)Nc2sc(=S)n(C)c2C)n1 ?
Dicer processing: 1.3

Results for CC1C(c2ccccc2)OCCN1C(=O)CCC(=O)N1CCOC(c2ccccc2)C1C (stereo unspecified) ?
Dicer processing: 5.6*

Results for Cc1cc(C(=O)Nc2ccccc2)c(C)n1Cc1cccs1 ?
Dicer processing: -0.89
